# Experimental data published in paper PMC7862700, “An all-to-all approach to the identification of sequence-specific readers for epigenetic DNA modifications on cytosine”.
# Assays:
# Assay in all cases: DAPPL (digital affinity profiling via proximity ligation, sequencing); 10 mM Tris-HCl pH 7.5, 50 mM NaCl, 1 mM DTT, 4% glycerol, room temperature, 30 min; GST-TFs on glutathione beads, 16-mer random dsDNA library, 0.1% formaldehyde crosslink after washing; high values mean tight binding
# FEV = target: T1, FEV (Homo sapiens, UniProt Q99581 1-238); settings: protein: recombinant; tags: N-terminal GST; dsDNA, one strand shown
# T1 sequence: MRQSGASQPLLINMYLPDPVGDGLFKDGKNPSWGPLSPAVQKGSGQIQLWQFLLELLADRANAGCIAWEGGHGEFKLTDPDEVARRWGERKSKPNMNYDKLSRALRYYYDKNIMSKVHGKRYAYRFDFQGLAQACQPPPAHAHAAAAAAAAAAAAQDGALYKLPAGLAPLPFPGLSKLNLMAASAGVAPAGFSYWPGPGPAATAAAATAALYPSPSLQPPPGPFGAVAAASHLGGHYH
# How it was run: (§1)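 Binding signal is each hexamer's read frequency for a factor divided by its frequency in the tag-only sample. The factors were GST-fused human transcription factors from yeast, captured on glutathione beads, DNA-barcoded and pooled with that sample. Pools were incubated with 200 nmole of a random double-stranded 16-mer DNA library in Tris/NaCl/DTT/glycerol buffer at room temperature for 30 min, then washed, crosslinked with 0.1% formaldehyde, proximity-ligated with BsaI/T4 ligase (1 h, 37 °C), PCR-amplified and sequenced on an Illumina NextSeq500.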
# ETV5 = ETV5 (Homo sapiens, UniProt P41161 1-510); settings: protein: recombinant; tags: N-terminal GST; dsDNA, one strand shown
# Sequence of ETV5 (P41161 whole entry): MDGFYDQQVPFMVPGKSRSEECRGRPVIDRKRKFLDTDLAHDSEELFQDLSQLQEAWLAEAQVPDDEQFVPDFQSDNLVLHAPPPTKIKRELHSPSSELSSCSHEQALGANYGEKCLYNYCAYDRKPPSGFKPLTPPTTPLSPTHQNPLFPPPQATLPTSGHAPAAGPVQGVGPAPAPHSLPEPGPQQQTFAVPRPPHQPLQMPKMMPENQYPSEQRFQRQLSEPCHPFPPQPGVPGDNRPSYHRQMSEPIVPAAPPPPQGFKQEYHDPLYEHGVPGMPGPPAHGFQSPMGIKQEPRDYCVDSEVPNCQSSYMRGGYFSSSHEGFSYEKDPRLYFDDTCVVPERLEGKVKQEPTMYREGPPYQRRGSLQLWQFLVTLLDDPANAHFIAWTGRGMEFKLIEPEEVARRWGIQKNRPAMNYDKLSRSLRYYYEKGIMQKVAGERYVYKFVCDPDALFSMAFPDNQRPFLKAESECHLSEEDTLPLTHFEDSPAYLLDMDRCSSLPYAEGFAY
# How it was run: as §1
# HSF1 = HSF1 (Homo sapiens, UniProt Q00613 1-529); settings: protein: recombinant; tags: N-terminal GST; chain copies: 3; dsDNA, one strand shown
# Sequence of HSF1 (Q00613 whole entry): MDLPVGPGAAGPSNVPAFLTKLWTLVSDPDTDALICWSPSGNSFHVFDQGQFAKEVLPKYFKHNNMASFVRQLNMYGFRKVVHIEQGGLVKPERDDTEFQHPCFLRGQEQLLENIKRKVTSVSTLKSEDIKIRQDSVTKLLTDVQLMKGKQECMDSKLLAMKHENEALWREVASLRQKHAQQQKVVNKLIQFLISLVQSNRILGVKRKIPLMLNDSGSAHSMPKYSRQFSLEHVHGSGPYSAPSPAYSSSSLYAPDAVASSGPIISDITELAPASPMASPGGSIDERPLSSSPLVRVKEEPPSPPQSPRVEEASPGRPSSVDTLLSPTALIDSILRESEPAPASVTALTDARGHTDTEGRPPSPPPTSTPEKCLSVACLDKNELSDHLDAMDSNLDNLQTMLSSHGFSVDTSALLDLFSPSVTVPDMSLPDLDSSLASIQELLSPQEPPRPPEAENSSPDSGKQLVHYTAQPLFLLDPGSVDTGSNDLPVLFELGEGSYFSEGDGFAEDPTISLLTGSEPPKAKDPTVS
# How it was run: as §1
# SPIC = target: T2, SPIC (Homo sapiens, UniProt Q8N5J4 1-248); settings: protein: recombinant; tags: N-terminal GST; dsDNA, one strand shown
# T2 sequence: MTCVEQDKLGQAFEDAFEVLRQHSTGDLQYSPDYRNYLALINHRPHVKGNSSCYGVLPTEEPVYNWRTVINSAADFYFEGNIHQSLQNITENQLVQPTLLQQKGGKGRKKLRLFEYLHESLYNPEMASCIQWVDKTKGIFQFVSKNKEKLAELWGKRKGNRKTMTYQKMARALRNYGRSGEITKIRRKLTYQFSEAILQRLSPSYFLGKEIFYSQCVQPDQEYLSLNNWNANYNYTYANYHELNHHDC
# How it was run: as §1
# ELF4 = ELF4 (Homo sapiens, UniProt Q99607 1-663); settings: protein: recombinant; tags: N-terminal GST; dsDNA, one strand shown
# Sequence of ELF4 (Q99607 whole entry): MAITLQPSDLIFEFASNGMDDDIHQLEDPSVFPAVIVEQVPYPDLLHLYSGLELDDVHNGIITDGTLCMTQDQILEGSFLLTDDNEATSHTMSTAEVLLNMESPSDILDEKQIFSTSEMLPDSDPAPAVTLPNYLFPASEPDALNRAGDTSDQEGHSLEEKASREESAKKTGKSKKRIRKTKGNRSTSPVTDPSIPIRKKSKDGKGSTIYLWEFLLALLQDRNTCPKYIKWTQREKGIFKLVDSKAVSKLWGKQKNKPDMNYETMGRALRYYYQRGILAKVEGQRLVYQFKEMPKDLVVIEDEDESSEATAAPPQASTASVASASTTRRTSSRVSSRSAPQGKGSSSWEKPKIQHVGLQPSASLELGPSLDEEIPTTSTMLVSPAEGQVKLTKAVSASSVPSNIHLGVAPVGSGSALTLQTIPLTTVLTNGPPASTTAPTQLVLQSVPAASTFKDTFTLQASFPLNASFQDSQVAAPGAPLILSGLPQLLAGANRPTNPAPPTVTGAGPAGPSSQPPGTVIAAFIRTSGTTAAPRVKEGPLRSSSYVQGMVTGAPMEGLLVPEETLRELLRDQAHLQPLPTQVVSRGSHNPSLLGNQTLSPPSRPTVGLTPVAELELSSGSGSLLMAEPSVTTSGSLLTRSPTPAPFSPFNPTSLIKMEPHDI
# How it was run: as §1
# ELK4 = target: T3, ELK4 (Homo sapiens, UniProt P28324-2 1-405); settings: protein: recombinant; tags: N-terminal GST; dsDNA, one strand shown
# T3 sequence: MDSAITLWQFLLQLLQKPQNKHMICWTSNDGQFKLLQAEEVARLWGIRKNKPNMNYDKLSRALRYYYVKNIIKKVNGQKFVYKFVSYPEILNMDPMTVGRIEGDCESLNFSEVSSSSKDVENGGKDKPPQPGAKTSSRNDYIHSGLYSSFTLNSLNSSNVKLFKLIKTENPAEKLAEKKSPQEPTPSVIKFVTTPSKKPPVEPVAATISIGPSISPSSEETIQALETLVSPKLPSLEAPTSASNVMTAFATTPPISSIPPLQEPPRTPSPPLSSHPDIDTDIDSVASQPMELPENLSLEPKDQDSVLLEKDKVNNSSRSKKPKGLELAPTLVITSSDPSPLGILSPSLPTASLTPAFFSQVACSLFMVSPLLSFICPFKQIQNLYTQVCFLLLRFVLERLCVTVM
# How it was run: as §1
# ETV2 = target: T4, ETV2 (Homo sapiens, UniProt O00321 1-342); settings: protein: recombinant; tags: N-terminal GST; dsDNA, one strand shown
# T4 sequence: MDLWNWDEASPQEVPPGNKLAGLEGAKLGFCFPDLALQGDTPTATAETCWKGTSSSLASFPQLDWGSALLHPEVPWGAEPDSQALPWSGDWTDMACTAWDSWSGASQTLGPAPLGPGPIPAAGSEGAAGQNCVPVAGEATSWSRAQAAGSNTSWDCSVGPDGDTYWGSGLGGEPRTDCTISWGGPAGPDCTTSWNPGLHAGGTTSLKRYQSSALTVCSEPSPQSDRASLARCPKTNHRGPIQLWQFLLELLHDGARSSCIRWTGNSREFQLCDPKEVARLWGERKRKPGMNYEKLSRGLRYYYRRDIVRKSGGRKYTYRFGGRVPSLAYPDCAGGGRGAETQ
# How it was run: as §1
# ELF3 = target: T5, ELF3 (Homo sapiens, UniProt P78545 1-371); settings: protein: recombinant; tags: N-terminal GST; dsDNA, one strand shown
# T5 sequence: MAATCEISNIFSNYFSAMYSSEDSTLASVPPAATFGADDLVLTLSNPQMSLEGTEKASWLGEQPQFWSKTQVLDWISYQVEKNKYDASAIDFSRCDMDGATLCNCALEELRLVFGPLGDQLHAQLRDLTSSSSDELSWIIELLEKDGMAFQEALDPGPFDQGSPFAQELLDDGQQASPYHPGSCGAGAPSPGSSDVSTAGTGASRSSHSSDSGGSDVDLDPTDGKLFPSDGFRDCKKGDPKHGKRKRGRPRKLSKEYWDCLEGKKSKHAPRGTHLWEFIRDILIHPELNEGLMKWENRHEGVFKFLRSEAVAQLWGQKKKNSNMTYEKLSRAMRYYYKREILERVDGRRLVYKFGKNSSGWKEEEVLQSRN
# How it was run: as §1
# CRX = CRX (Homo sapiens, UniProt O43186 1-299); settings: protein: recombinant; tags: N-terminal GST; dsDNA, one strand shown
# Sequence of CRX (O43186 whole entry): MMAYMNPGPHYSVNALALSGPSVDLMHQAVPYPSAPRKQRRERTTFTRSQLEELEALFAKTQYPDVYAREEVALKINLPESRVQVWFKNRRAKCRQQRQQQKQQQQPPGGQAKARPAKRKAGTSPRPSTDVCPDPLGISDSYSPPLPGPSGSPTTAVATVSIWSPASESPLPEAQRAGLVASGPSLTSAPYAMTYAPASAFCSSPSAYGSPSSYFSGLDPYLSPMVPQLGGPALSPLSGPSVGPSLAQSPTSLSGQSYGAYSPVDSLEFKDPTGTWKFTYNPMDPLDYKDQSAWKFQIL
# How it was run: as §1
# ETV1 = ETV1 (Homo sapiens, UniProt P50549 1-477); settings: protein: recombinant; tags: N-terminal GST; dsDNA, one strand shown
# Sequence of ETV1 (P50549 whole entry): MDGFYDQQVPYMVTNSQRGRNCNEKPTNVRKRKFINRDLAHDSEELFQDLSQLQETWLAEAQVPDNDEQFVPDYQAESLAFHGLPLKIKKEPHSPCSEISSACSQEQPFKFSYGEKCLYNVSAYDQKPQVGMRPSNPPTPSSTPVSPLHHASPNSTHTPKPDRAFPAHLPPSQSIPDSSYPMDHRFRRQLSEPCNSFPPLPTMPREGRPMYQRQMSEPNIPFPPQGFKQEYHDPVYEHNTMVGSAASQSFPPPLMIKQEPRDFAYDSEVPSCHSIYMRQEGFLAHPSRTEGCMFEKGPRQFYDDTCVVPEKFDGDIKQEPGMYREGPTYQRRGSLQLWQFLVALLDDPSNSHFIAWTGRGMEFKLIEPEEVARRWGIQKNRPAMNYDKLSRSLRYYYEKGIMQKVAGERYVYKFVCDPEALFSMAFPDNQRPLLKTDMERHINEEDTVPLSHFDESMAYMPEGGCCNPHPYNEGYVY
# How it was run: as §1
# ERF = target: T6, ERF (Homo sapiens, UniProt P50548 1-548); settings: protein: recombinant; tags: N-terminal GST; dsDNA, one strand shown
# T6 sequence: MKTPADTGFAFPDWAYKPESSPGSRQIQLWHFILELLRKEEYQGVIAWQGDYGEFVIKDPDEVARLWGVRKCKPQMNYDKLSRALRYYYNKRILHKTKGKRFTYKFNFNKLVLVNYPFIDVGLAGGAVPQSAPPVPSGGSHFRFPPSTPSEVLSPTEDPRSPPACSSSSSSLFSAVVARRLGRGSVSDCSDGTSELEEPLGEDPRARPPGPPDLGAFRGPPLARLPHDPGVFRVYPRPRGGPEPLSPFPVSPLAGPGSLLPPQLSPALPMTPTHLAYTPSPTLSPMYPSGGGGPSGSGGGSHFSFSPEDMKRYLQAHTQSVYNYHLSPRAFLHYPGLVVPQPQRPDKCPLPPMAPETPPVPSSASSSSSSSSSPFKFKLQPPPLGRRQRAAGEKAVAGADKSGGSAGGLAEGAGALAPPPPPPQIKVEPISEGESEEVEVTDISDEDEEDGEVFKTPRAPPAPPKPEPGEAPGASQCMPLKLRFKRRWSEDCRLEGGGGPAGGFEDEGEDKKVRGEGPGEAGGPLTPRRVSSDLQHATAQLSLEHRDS
# How it was run: as §1
# ETV3L = target: T7, ETV3L (Homo sapiens, UniProt Q6ZN32 1-361); settings: protein: recombinant; tags: N-terminal GST; dsDNA, one strand shown
# T7 sequence: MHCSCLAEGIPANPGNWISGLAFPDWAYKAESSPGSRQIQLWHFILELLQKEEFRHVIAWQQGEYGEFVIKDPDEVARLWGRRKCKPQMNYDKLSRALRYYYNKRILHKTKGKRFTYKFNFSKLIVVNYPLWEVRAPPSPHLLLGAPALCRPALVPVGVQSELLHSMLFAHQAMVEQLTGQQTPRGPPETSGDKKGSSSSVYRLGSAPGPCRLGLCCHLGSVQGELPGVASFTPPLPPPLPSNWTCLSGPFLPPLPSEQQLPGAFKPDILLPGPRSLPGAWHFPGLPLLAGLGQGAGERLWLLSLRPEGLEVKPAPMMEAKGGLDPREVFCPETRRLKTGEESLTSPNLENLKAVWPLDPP
# How it was run: as §1
# ETS2 = target: T8, ETS2 (Homo sapiens, UniProt P15036 1-469); settings: protein: recombinant; tags: N-terminal GST; dsDNA, one strand shown
# T8 sequence: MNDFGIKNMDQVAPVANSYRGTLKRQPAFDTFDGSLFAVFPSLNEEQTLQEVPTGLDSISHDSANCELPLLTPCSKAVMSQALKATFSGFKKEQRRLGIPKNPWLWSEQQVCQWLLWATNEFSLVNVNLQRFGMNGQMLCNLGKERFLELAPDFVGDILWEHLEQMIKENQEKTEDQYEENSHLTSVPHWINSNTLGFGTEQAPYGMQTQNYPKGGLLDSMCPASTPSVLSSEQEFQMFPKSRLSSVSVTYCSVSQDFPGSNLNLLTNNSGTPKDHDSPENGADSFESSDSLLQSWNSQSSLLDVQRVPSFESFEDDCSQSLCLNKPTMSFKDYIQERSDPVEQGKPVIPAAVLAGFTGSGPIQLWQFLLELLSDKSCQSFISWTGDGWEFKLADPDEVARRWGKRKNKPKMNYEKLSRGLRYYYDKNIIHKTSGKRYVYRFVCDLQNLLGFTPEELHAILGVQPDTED
# How it was run: as §1
# SPDEF = target: T9, SPDEF (Homo sapiens, UniProt O95238 1-335); settings: protein: recombinant; tags: N-terminal GST; dsDNA, one strand shown
# T9 sequence: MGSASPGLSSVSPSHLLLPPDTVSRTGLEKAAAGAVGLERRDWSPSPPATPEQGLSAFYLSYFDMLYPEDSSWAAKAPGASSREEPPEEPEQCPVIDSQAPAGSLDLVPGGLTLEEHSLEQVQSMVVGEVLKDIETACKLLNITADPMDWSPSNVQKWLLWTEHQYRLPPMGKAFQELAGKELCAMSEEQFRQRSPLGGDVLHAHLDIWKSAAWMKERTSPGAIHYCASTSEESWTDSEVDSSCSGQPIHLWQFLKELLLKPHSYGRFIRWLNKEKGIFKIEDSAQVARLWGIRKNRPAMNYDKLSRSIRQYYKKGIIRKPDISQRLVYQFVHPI
# How it was run: as §1
# ETV7 = target: T10, ETV7 (Homo sapiens, UniProt Q9Y603 1-341); settings: protein: recombinant; tags: N-terminal GST; dsDNA, one strand shown
# T10 sequence: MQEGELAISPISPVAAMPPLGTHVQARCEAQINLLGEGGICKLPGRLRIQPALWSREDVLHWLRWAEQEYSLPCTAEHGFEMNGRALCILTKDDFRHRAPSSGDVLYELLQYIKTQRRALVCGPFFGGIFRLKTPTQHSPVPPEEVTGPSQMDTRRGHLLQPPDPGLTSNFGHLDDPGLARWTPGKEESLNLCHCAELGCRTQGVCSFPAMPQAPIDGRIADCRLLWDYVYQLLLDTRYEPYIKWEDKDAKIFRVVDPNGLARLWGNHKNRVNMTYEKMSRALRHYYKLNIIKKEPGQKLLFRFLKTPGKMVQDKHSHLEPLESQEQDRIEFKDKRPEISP
# How it was run: as §1
# ELF5 = target: T11, ELF5 (Homo sapiens, UniProt Q9UKW6-2 1-255); settings: protein: recombinant; tags: N-terminal GST; dsDNA, one strand shown
# T11 sequence: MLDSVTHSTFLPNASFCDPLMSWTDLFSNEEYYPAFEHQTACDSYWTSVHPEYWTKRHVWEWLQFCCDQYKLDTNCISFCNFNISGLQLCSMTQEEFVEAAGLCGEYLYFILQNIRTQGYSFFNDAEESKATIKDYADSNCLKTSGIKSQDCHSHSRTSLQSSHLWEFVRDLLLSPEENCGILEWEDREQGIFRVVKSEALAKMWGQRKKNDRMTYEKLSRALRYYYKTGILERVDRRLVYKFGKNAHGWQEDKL
# How it was run: as §1
# ETV3 = target: T12, ETV3 (Homo sapiens, UniProt P41162-2 1-143); settings: protein: recombinant; tags: N-terminal GST; dsDNA, one strand shown
# T12 sequence: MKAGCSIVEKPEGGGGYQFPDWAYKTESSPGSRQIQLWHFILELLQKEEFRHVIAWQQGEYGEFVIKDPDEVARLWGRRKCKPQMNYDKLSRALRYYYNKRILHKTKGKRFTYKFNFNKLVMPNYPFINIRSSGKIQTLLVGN
# How it was run: as §1
# ETV6 = ETV6 (Homo sapiens, UniProt P41212 1-452); settings: protein: recombinant; tags: N-terminal GST; dsDNA, one strand shown
# Sequence of ETV6 (P41212 whole entry): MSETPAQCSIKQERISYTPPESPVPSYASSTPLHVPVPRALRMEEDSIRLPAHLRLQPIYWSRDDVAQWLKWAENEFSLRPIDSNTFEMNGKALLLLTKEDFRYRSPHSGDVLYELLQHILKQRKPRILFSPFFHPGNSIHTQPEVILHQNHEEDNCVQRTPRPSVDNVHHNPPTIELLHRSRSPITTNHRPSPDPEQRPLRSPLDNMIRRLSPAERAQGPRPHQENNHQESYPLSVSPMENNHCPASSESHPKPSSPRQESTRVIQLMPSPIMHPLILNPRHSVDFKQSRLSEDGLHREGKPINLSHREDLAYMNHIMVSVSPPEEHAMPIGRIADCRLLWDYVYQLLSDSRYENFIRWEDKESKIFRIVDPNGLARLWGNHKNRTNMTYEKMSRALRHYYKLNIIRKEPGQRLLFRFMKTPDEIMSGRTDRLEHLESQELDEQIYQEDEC
# How it was run: as §1
sequence,measurement,setting,value
ACCCTC,binding signal,FEV,"1.15 fold enrichment (6-mer frequency, TF over GST control)"
same,binding signal,ETV5,"1.2 fold enrichment (6-mer frequency, TF over GST control)"
same,binding signal,HSF1,"1.11 fold enrichment (6-mer frequency, TF over GST control)"
same,binding signal,SPIC,"1.24 fold enrichment (6-mer frequency, TF over GST control)"
same,binding signal,ELF4,"1.25 fold enrichment (6-mer frequency, TF over GST control)"
same,binding signal,ELK4,"1.01 fold enrichment (6-mer frequency, TF over GST control)"
same,binding signal,ETV2,"1.15 fold enrichment (6-mer frequency, TF over GST control)"
same,binding signal,ELF3,"1.12 fold enrichment (6-mer frequency, TF over GST control)"
same,binding signal,CRX,"1.11 fold enrichment (6-mer frequency, TF over GST control)"
same,binding signal,ETV1,"1.14 fold enrichment (6-mer frequency, TF over GST control)"
same,binding signal,ERF,"1.19 fold enrichment (6-mer frequency, TF over GST control)"
same,binding signal,ETV3L,"1.08 fold enrichment (6-mer frequency, TF over GST control)"
same,binding signal,ETS2,"1.19 fold enrichment (6-mer frequency, TF over GST control)"
same,binding signal,SPDEF,"1.11 fold enrichment (6-mer frequency, TF over GST control)"
same,binding signal,ETV7,"1.13 fold enrichment (6-mer frequency, TF over GST control)"
same,binding signal,ELF5,"1.06 fold enrichment (6-mer frequency, TF over GST control)"
same,binding signal,ETV3,"1.16 fold enrichment (6-mer frequency, TF over GST control)"
same,binding signal,ETV6,"1.12 fold enrichment (6-mer frequency, TF over GST control)"
